RAD52 inh – RAD52 (human) annealing inhibition | P43351 | recombinant RAD52 DNA annealing, FRET fluorescence | inhibition, % at 18.7 µM | hit rate 0.46% among 360,000;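 active = every replicate showing at least 50% inhibition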
Glyco luc inh – blocks N-linked glycosylation in D54 reporter cells; D54 ERlucT glycosylation luciferase reporter, 24 h; percent of 100 nM tunicamycin response; reporter increase, % at 12.5 µM; hit rate 0.23% among 360,000;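 active = mean luciferase reporter signal, scaled so untreated is 0 and the glycosylation-blocking control 100, at or above a set limit in every replicate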;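 also: luciferase carries N-glycosylation sites so blocking glycosylation raises the light; 0% = median of neutral control wells and 100% = median of 100 nM tunicamycin wells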
Casp6 inh – caspase-6 (human) enzyme inhibition; P55212; inhibition, % at 12.5 µM; purified caspase-6, Z-VEID-R110 cleavage fluorescence; AID 686996; hit rate 0.53% among 350,000;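 active = mean inhibition across replicates at least about 35%, with every replicate also reaching that limit, limit read from the data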;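 also: 0% = median of neutral control wells and 100% = no fluorescence left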
Target sequence (P55212 24-179 limits assumed): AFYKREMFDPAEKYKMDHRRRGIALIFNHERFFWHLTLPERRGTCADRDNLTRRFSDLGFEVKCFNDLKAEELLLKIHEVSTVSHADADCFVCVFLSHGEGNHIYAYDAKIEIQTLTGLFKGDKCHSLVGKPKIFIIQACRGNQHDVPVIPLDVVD
Target sequence (P55212 194-293 limits assumed): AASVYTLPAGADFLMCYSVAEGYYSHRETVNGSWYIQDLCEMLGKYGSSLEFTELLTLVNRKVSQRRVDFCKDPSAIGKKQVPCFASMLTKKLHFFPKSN
AF4-AF9 inh – MLL-AF4/AF9 protein interaction inhibition | P42568 | AlphaScreen, biotin-AF4 peptide binding to FLAG-AF9 | inhibition, % at 10 µM | hit rate 0.47% among 350,000 | AID 651704;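 active = every replicate reaching a set inhibition limit, whatever the replicate mean, cut at about 25% in these data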;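 also: 0% = plate neutral control median and 100% = total signal loss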
RAD54 branch – blocks human RAD54 Holliday junction branch migration. inhibition, % at 10.4 µM. hit rate 0.14% among 360,000. Q92698. FAM/BHQ fluorescence. AID 602329;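 active = mean normalized replicate activity at least 40 and at least half of replicates scoring 40 or more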;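 also: 0% = median of neutral control wells and 100% = median of positive control wells; inhibitors cause a drop in the FAM fluorescence signal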
* marks the source's active call; other numbers are inactive results; i = inactive; ? = inconclusive; . = not tested or not shown. Rows were chosen to be rich in hits. Some 1.2% of all compounds tested hit in one or more screens of this group.

SMILES	RAD52 inh	Glyco luc inh	Casp6 inh	AF4-AF9 inh	RAD54 branch
COc1ccc(CN2CCOCC2)cc1OC	.	3	.	.	-11
C[C@H](CO)N1C[C@H](C)[C@@H](CN(C)C(=O)Nc2ccccc2)OCCCC[C@H](C)Oc2ccc(NS(C)(=O)=O)cc2C1=O	6	.	0	-4	0
C(=C\c1sc(Nc2ccccc2)n[n+]1-c1ccccc1)/c1ccccc1	-36	-1	-3	31*	5
Cc1sc2ncnc(SCC(=O)Nc3ncccc3O)c2c1C	-51	0	43*	3	-3
Cc1ccc(-c2csc(NC(=O)C[n+]3cc(-c4ccc(C)cc4)n4c3CCC4)n2)cc1	26	2	19	?	.
COc1ccc(/C=N/N2CCN(c3ccccc3OC)CC2)cc1OC	.	1	.	.	0
CCOc1ccc(NCc2cccn2-c2nnc(N3CCC(C(=O)NCCCN4CCCCC4)CC3)s2)cc1	24	-5	-116	33*	9
O=C(Nc1nccs1)[C@@H]1[C@@H](CO)[C@@H]2Cn3c(cccc3=O)[C@H]1N2C(=O)C1CCCCC1	2	.	-1	-4	.
C[C@H](O)C#Cc1ccc2c(c1)O[C@@H](CN(C)C(=O)C1CCC1)[C@@H](C)CN([C@@H](C)CO)S2(=O)=O	4	.	1	-13	-7
Cc1ccc(-n2c(=O)cc(N3CC(C)OC(C)C3)[nH]c2=O)cc1 (centres undefined)	-5	1	0	44*	5
O=C(NCCOc1ccccc1)C1CCN(C(=O)Nc2ccccc2)CC1	-16	1	-3	1	-8
CCOc1cc(-c2sc(Nc3cc(C)ccc3OC)n[n+]2-c2ccccc2)ccc1OC	-16	3	-6	16	-7
CCOc1cccc(/C=N/NC(=S)Nc2ccccc2[N+](=O)[O-])c1O	-12	-20	-1	-6	-4
CCCNC(=O)N[C@@H]1CC[C@H](CCn2cc(-c3cccc(F)c3)nn2)O[C@@H]1CO	-9	.	1	0	-4
CCCCn1c(N)c(N(CC(C)C)C(=O)CC(NC(=O)c2ccccc2)c2ccccc2)c(=O)[nH]c1=O (centres undefined)	-4	0	65*	0	.
O=C(N/N=C/c1ccc([N+](=O)[O-])o1)C1CC1	-7	9	42*	-2	.
Cc1ccc(S(=O)(=O)N(C)C[C@H]2Oc3ccc(NC(=O)C4CCCCC4)cc3C(=O)N([C@H](C)CO)C[C@H]2C)cc1	24	45*	-2	-1	0
COc1cccc(-c2nn(C)c3sc(C(=O)NCCCN(C)Cc4ccccc4)cc23)c1	12	0	-1	2	21
CC(C(=O)Nc1ccc(S(=O)(=O)N2CCCC2)cc1)N(C)CC(=O)Nc1cccc(F)c1 (centres undefined)	-6	-2	-1	1	-4
Cc1ccc(S(=O)(=O)N(C)C[C@H]2OCCCC[C@H](C)Oc3ccc(NC(=O)CCCN(C)C)cc3C(=O)N([C@H](C)CO)C[C@@H]2C)cc1	7	.	-1	-1	-6
C[C@@H]1CN([C@@H](C)CO)C(=O)c2cc(NC(=O)CCCCCC(=O)Nc3ccccc3N)ccc2O[C@H]1CN(C)S(=O)(=O)c1ccc(F)cc1	15	.	-2	0	.
CCS(=O)(=O)N[C@H]1C=C[C@H](CC(=O)Nc2ccccc2)O[C@H]1CO	-37	.	1	-3	.
COc1ccc(OC(=O)N(C)C[C@@H]2OCc3ccccc3-c3ccccc3C(=O)N([C@H](C)CO)C[C@@H]2C)cc1	-2	.	6	-3	0
CN1CCN(NC(=O)NC2CCCCC2)CC1	0	1	41*	-5	20
O=C(O)CCNc1cc(N2CCN(C(=O)c3ccco3)CC2)c2noc3c2c1C(=O)c1ccccc1-3	i	-5	26	56*	-280
SMILES	RAD52 inh	Glyco luc inh	Casp6 inh	AF4-AF9 inh	RAD54 branch
O=C(C[C@@H]1C=C[C@@H](NC(=O)Nc2ccc(F)cc2)[C@@H](CO)O1)NCc1cccc(F)c1	4	.	-3	-1	-5
CCN(CC)Cc1c(C(=O)N/N=C/c2ccncc2)nnn1-c1nonc1N	-12	11	-2	-3	-11
CO[C@H]1CN(C)C(=O)c2cc(NC(=O)C3CC3)ccc2OC[C@@H](C)N(Cc2cc(F)ccc2F)C[C@@H]1C	14	.	2	43*	-5
CC(OC(=O)c1ccc(Cl)c(S(=O)(=O)Nc2ccc(F)cc2)c1)C(=O)NC(N)=O (centres undefined)	-6	-1	0	40*	-11
COc1cc(OC)c(-c2nn3c(C4CCCCC4)nnc3s2)cc1OC	9	-4	43*	7	1
CN(C)CCCNC(=O)C[C@@H]1CC[C@H]2[C@H](COc3ccc(NC(=O)C4CCC4)cc3C(=O)N2C)O1	-9	.	-41	-2	-1
COc1ccc(Cl)cc1S(=O)(=O)Nc1ccc2c(c1)n(C)c(=O)n2C	-20	58*	0	0	14
N#Cc1c(SCC(=O)Nc2nncs2)sc2c(O)cc(=O)[nH]c12	-27	3	84*	-2	-6
Cc1ccc(N2C(=O)c3ccccc3C2C(=O)c2cc(C)ccc2O)cc1 (centres undefined)	-4	-4	3	-1	4
CC(C(=O)Nc1ccc(O)cc1C(=O)O)N1C(=O)/C(=C\c2cccs2)SC1=S (centres undefined)	-33	0	46*	9	3
CN(C)CC(=O)Nc1ccc2c(c1)[C@H]1C[C@@H](CC(=O)N3CCOCC3)O[C@@H](CO)[C@H]1O2	.	.	.	.	-4
CN1CCN(C(=O)C[C@H]2CC[C@H]3[C@@H](COC[C@@H](O)CN3Cc3ccc4c(c3)OCO4)O2)CC1	-10	.	1	-2	-9
C/C=C/c1cnc2c(c1)C(=O)N([C@@H](C)CO)C[C@H](C)[C@@H](CN(C)C(=O)C1CCOCC1)O2	5	.	2	-3	19
COc1ccc(C(=O)Nc2ccc3ccccc3c2)c(OC)c1	-8	-13	43*	-3	2
COc1ccc2c3c([nH]c2c1)[C@H](CO)N(C(=O)CN(C)C)CC31CN(Cc2ccccc2Cl)C1	.	.	.	32*	.
COc1ccccc1S(=O)(=O)N[C@@H]1C=C[C@@H](CC(=O)N2CCN(C)CC2)O[C@@H]1CO	2	.	-2	-17	-5
CCN(CC)c1ccc(/C=N/N2CCN(Cc3ccccc3)CC2)cc1	-2	-1	-1	37*	.
O=C(Nc1ccccc1)NN(C(=O)CCl)c1ccccc1	-9	14	50*	-3	0
O=C(COC(=O)c1ccc([N+](=O)[O-])o1)Nc1ncc(Cl)cc1Cl	-46	3	61*	0	.
